Legend:
Experiment in all cases: DAPPL (digital affinity profiling via proximity ligation, sequencing); 10 mM Tris-HCl pH 7.5, 50 mM NaCl, 1 mM DTT, 4% glycerol, room temperature, 30 min; GST-TFs on glutathione beads, 16-mer random dsDNA library, 0.1% formaldehyde crosslink after washing; high values mean tight binding
Settings in all cases: protein: recombinant; tags: N-terminal GST; dsDNA, one strand shown
FLI1 = target: T1, FLI1 (Homo sapiens, UniProt Q01543 1-452)
T1 sequence: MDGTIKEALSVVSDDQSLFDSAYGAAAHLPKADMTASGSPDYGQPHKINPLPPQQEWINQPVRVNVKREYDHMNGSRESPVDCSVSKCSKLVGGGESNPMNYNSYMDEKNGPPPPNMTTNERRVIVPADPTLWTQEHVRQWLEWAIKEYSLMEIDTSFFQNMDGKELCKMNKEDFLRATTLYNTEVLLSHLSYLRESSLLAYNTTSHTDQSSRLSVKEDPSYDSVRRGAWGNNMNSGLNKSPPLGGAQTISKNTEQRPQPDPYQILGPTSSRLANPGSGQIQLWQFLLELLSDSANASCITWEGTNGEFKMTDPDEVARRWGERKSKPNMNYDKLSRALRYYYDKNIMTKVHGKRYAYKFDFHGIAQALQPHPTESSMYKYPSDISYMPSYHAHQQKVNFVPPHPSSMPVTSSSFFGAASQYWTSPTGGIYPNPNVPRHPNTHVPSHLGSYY
Method in brief: (§1)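 Binding signal is given per hexamer as its read frequency for a factor divided by its frequency in the tag-only sample. GST-fused human transcription factors were expressed in yeast, captured on glutathione beads, barcoded with DNA and pooled with that sample, then incubated with 200 nmole of a 16-mer random double-stranded DNA library in Tris/NaCl/DTT/glycerol buffer for 30 min at room temperature. The pools were then washed, crosslinked, proximity-ligated, amplified by PCR and sequenced on an Illumina NextSeq500.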

ELK1 = target: T2, ELK1 (Homo sapiens, UniProt P19419 1-428)
T2 sequence: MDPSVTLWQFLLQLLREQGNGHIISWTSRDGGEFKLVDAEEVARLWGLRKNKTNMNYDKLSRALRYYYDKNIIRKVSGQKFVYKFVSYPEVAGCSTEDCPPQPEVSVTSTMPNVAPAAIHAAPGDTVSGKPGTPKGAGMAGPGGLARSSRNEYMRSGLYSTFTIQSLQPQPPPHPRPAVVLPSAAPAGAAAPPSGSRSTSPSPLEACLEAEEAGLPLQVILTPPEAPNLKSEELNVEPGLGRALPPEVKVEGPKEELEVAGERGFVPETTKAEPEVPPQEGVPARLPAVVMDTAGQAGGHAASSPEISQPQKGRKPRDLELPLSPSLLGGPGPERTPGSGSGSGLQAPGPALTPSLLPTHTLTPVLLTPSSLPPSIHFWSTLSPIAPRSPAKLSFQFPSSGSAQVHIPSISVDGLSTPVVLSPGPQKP
Method in brief: as §1

GABPA = target: T3, GABPA (Homo sapiens, UniProt Q06546 1-454)
T3 sequence: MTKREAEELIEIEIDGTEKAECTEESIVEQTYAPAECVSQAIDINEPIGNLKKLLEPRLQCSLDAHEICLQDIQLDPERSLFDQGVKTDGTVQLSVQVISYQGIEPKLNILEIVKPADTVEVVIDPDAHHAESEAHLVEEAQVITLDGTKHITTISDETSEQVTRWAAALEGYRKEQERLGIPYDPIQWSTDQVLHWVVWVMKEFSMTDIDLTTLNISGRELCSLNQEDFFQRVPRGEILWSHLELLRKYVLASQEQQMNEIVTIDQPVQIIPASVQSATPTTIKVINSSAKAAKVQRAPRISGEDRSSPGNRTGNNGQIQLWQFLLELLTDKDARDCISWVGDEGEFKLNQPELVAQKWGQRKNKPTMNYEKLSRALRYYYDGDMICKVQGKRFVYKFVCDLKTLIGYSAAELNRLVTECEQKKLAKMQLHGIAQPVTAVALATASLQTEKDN
Method in brief: as §1

ERG = target: T4, ERG (Homo sapiens, UniProt P11308 1-479)
T4 sequence: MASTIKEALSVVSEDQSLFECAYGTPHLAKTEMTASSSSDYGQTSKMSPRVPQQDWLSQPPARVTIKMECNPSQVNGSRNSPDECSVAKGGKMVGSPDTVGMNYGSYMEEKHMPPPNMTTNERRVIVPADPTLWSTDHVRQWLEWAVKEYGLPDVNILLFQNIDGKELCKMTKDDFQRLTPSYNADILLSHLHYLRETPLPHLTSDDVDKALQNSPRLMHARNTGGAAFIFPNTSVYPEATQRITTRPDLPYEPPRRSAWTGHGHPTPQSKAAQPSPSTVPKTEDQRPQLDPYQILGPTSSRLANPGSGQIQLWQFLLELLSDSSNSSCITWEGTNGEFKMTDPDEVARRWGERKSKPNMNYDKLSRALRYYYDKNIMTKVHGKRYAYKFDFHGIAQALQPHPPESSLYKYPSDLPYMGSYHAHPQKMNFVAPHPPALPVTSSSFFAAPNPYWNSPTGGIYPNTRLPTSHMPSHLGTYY
Method in brief: as §1

ELF1 = ELF1 (Homo sapiens, UniProt P32519 1-619)
Chain of ELF1 (P32519 whole entry): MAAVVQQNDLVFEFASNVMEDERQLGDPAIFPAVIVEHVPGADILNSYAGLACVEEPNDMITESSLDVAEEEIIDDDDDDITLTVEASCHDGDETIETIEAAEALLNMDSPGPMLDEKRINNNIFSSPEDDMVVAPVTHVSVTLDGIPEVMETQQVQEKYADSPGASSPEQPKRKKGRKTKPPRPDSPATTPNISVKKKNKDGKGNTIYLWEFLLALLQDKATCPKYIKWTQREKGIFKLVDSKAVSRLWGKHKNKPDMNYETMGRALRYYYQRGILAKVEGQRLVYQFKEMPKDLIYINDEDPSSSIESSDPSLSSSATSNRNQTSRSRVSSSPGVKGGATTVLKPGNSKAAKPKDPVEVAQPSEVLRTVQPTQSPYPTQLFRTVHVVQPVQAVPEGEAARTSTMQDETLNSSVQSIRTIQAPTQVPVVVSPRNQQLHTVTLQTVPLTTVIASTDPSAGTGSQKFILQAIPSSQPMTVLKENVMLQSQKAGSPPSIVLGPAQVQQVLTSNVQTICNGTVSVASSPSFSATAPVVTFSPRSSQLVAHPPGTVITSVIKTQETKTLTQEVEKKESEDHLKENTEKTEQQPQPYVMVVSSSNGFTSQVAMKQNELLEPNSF
Method in brief: as §1

EHF = target: T5, EHF (Homo sapiens, UniProt Q9NZC4 1-300)
T5 sequence: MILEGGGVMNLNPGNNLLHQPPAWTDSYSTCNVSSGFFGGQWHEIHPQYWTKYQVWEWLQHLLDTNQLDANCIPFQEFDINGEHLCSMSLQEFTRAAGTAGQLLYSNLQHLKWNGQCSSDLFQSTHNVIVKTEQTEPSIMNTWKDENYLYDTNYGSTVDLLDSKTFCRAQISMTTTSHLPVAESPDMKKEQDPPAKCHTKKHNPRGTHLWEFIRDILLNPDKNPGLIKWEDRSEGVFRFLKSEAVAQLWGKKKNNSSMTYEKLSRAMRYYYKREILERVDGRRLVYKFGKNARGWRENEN
Method in brief: as §1

SPI1 = SPI1 (Homo sapiens, UniProt P17947 1-270)
Method in brief: as §1

SPIB = SPIB (Homo sapiens, UniProt Q01892 1-262)
Chain of SPIB (Q01892 whole entry): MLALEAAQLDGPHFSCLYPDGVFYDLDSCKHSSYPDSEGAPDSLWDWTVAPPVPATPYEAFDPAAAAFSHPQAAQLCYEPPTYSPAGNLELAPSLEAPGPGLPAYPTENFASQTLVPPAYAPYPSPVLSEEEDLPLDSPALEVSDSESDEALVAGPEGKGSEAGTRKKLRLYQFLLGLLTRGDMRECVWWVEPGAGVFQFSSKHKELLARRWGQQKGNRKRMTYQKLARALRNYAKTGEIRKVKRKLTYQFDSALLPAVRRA
Method in brief: as §1

ELK3 = target: T6, ELK3 (Homo sapiens, UniProt P41970 1-407)
T6 sequence: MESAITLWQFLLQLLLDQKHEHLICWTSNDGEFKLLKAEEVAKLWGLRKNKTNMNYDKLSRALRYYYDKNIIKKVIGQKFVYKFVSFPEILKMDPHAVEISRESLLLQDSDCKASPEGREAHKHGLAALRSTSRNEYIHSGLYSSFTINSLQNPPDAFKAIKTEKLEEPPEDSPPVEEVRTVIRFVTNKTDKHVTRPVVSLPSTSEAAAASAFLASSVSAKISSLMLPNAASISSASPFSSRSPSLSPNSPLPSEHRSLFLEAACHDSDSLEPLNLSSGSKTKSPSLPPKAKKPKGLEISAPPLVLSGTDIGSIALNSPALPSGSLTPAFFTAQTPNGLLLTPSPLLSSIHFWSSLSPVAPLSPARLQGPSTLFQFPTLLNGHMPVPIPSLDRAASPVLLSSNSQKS
Method in brief: as §1

FEV = target: T7, FEV (Homo sapiens, UniProt Q99581 1-238)
T7 sequence: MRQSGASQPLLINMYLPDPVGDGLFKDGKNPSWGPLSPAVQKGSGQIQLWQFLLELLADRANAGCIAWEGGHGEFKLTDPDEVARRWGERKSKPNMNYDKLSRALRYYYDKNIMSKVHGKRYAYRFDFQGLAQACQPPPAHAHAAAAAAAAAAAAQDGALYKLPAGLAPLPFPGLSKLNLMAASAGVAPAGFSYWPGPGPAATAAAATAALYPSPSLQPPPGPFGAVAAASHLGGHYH
Method in brief: as §1

ETV5 = ETV5 (Homo sapiens, UniProt P41161 1-510)
Chain of ETV5 (P41161 whole entry): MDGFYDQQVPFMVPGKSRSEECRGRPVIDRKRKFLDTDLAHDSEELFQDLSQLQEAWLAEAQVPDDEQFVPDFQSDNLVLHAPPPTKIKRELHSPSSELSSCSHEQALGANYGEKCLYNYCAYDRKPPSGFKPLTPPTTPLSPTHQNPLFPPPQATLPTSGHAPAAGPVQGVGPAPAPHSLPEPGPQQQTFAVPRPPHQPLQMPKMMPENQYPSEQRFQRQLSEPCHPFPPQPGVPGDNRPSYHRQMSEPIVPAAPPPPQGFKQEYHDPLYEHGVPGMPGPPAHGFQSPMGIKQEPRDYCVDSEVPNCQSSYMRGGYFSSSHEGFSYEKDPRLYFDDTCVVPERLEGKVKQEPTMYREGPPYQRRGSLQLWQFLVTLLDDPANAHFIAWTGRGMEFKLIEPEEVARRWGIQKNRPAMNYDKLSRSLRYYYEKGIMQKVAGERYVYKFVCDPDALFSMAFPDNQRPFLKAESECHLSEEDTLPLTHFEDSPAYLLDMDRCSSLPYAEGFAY
Method in brief: as §1

SPIC = target: T8, SPIC (Homo sapiens, UniProt Q8N5J4 1-248)
T8 sequence: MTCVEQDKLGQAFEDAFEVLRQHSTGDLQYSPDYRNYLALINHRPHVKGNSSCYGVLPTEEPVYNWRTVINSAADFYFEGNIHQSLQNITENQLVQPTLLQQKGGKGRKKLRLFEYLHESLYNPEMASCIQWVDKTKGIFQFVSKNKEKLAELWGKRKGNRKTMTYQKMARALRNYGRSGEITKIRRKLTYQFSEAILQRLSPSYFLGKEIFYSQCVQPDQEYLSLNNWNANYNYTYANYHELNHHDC
Method in brief: as §1

ELF4 = ELF4 (Homo sapiens, UniProt Q99607 1-663)
Chain of ELF4 (Q99607 whole entry): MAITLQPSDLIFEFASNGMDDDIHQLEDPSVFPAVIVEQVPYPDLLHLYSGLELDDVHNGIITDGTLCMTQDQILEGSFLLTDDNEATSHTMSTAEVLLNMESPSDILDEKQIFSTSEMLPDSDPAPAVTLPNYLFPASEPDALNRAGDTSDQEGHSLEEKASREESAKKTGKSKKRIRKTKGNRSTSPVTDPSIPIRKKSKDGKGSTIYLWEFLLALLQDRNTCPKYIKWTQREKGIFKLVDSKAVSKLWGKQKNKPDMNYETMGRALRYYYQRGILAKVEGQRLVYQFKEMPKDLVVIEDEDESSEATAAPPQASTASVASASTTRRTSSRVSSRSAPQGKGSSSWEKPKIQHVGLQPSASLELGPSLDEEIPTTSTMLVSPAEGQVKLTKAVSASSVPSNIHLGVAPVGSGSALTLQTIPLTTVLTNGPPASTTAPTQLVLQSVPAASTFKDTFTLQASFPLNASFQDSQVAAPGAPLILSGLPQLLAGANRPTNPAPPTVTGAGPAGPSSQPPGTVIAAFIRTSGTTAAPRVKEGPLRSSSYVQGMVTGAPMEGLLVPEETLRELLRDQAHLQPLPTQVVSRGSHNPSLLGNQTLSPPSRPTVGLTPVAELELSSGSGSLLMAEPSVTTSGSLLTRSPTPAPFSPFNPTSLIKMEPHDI
Method in brief: as §1

ETV1 = ETV1 (Homo sapiens, UniProt P50549 1-477)
Chain of ETV1 (P50549 whole entry): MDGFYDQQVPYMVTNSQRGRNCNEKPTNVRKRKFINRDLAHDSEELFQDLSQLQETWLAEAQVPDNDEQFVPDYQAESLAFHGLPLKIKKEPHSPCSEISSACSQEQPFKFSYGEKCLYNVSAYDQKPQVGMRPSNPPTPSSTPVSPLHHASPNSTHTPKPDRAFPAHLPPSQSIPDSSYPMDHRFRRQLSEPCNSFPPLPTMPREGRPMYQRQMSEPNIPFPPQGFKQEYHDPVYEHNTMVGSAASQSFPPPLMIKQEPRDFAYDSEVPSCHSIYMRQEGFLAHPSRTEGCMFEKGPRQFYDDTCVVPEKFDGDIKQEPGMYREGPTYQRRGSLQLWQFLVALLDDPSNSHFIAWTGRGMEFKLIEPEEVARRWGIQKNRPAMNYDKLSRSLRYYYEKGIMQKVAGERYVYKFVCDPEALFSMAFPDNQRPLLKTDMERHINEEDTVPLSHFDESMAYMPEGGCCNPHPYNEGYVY
Method in brief: as §1

ERF = target: T9, ERF (Homo sapiens, UniProt P50548 1-548)
T9 sequence: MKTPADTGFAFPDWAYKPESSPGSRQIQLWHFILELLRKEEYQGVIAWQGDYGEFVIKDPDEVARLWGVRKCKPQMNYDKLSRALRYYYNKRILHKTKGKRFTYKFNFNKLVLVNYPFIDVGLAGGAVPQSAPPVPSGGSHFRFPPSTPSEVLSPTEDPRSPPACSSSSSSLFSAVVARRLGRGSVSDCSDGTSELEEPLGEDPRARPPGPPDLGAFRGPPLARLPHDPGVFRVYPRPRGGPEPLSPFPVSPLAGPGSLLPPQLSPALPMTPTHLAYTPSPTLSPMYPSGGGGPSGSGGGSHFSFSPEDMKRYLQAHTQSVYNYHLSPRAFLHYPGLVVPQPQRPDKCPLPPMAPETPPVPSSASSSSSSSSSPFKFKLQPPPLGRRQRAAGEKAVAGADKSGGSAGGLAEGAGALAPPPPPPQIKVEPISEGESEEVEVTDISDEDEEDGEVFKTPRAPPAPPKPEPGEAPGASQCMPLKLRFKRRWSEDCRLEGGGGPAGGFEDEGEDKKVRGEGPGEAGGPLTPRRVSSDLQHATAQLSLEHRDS
Method in brief: as §1

ETV3L = target: T10, ETV3L (Homo sapiens, UniProt Q6ZN32 1-361)
T10 sequence: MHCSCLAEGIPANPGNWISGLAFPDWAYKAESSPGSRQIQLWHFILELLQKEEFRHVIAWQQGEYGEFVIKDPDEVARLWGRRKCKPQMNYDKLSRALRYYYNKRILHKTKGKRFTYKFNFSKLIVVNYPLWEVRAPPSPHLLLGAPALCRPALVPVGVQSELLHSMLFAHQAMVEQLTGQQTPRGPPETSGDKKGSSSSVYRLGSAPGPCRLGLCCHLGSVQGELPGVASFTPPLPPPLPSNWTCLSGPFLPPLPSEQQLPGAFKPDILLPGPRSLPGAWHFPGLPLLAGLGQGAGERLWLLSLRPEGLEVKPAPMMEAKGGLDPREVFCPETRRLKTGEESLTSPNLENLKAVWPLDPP
Method in brief: as §1

ETS2 = target: T11, ETS2 (Homo sapiens, UniProt P15036 1-469)
T11 sequence: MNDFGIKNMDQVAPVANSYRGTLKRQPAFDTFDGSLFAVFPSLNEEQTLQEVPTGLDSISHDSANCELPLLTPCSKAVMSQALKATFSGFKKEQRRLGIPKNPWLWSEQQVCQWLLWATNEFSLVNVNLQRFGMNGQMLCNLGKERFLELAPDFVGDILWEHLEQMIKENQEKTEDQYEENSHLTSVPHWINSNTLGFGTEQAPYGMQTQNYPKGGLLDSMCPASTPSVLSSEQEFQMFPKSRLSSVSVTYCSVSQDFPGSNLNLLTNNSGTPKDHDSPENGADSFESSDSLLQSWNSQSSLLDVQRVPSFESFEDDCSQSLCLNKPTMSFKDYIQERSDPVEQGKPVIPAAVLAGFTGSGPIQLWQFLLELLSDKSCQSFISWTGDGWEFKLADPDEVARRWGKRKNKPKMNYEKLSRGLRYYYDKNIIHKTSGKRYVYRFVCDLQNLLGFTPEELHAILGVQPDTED
Method in brief: as §1

ELF5 = target: T12, ELF5 (Homo sapiens, UniProt Q9UKW6-2 1-255)
T12 sequence: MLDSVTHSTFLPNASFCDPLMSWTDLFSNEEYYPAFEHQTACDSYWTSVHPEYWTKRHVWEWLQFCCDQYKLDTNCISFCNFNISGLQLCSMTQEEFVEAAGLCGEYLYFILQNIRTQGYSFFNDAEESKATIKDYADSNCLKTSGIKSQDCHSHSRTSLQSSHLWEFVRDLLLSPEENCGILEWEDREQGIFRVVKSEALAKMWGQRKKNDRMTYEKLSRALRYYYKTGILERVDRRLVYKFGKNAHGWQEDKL
Method in brief: as §1

ETV3 = target: T13, ETV3 (Homo sapiens, UniProt P41162-2 1-143)
T13 sequence: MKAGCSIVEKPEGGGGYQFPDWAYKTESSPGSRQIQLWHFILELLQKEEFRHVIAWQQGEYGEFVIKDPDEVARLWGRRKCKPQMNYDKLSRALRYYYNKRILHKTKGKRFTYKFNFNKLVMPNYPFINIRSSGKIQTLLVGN
Method in brief: as §1

ETV6 = ETV6 (Homo sapiens, UniProt P41212 1-452)
Chain of ETV6 (P41212 whole entry): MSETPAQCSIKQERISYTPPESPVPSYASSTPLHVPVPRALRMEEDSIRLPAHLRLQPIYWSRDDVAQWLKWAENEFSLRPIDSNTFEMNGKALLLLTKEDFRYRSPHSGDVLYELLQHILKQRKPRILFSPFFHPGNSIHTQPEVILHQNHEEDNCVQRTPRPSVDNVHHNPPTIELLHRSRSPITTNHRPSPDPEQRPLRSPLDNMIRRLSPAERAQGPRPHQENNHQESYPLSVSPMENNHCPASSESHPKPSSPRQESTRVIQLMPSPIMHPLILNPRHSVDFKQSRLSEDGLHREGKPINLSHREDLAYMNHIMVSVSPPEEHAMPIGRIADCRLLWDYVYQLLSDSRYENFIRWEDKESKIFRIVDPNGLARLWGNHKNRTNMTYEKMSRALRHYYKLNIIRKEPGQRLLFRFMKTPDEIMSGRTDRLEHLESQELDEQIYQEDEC
Method in brief: as §1

Sequence: GTCTAC
- binding signal (FLI1): 1.09 fold enrichment (6-mer frequency, TF over GST control)
- binding signal (ELK1): 1.08 fold enrichment (6-mer frequency, TF over GST control)
- binding signal (GABPA): 1.08 fold enrichment (6-mer frequency, TF over GST control)
- binding signal (ERG): 1.05 fold enrichment (6-mer frequency, TF over GST control)
- binding signal (ELF1): 1.05 fold enrichment (6-mer frequency, TF over GST control)
- binding signal (EHF): 1.16 fold enrichment (6-mer frequency, TF over GST control)
- binding signal (SPI1): 1.12 fold enrichment (6-mer frequency, TF over GST control)
- binding signal (SPIB): 1.03 fold enrichment (6-mer frequency, TF over GST control)
- binding signal (ELK3): 1.06 fold enrichment (6-mer frequency, TF over GST control)
- binding signal (FEV): 1.08 fold enrichment (6-mer frequency, TF over GST control)
- binding signal (ETV5): 1.11 fold enrichment (6-mer frequency, TF over GST control)
- binding signal (SPIC): 1.1 fold enrichment (6-mer frequency, TF over GST control)
- binding signal (ELF4): 1.09 fold enrichment (6-mer frequency, TF over GST control)
- binding signal (ETV1): 1.19 fold enrichment (6-mer frequency, TF over GST control)
- binding signal (ERF): 1.07 fold enrichment (6-mer frequency, TF over GST control)
- binding signal (ETV3L): 1.26 fold enrichment (6-mer frequency, TF over GST control)
- binding signal (ETS2): 1.13 fold enrichment (6-mer frequency, TF over GST control)
- binding signal (ELF5): 1.08 fold enrichment (6-mer frequency, TF over GST control)
- binding signal (ETV3): 1.06 fold enrichment (6-mer frequency, TF over GST control)
- binding signal (ETV6): 1 fold enrichment (6-mer frequency, TF over GST control)

Reference: paper PMC7862700, “An all-to-all approach to the identification of sequence-specific readers for epigenetic DNA modifications on cytosine”
